Reference: the supplement of paper PMC6555819

How the values were obtained:
Experiment in all cases: PBM binding z-score (relative to random genomic background probes); higher = stronger binding; sequences stand for … in GC…GCGATTGACAGCGTAGAATGAAGG
[1] = system: FXR:RXRa (NR concentration 270 nM, RXRa partner concentration 90 nM)
Summary of the method: (§1)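 Scanned fluorescence from custom Agilent 4×180K protein-binding microarrays was regression-normalized. Binding z-scores use random background probes as reference. Ligand-free nuclear receptor dimers were incubated on the arrays for 1 h and detected with antibodies against each partner (one per run).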

[2] = system: LXRa:RXRa (NR concentration 270 nM, RXRa partner concentration 90 nM)
Summary of the method: as §1

[3] = system: LXRa homodimer (NR concentration 270 nM)
Summary of the method: as §1

[4] = system: LXRb:RXRa (NR concentration 270 nM, RXRa partner concentration 90 nM)
Summary of the method: as §1

[5] = system: LXRb homodimer (NR concentration 270 nM)
Summary of the method: as §1

[6] = system: PPARa:RXRa (NR concentration 270 nM, RXRa partner concentration 90 nM)
Summary of the method: as §1

[7] = system: PPARg:RXRa (NR concentration 180 nM, RXRa partner concentration 90 nM)
Summary of the method: as §1

[8] = system: PPARg:RXRa 270nM:90nM, anti-RXR (NR concentration 270 nM, RXRa partner concentration 90 nM)
Summary of the method: as §1

[9] = system: PPARg:RXRa 30nM:10nM, anti-RXR (NR concentration 30 nM, RXRa partner concentration 10 nM)
Summary of the method: as §1

[10] = system: PPARg:RXRa 90nM:30nM, anti-RXR (NR concentration 90 nM, RXRa partner concentration 30 nM)
Summary of the method: as §1

[11] = system: PPARg:RXRa DBDmut IVT, anti-RXR (DBD mutation: RXRa K156A/R161A, NR concentration 270 nM, RXRa partner concentration 90 nM)
Summary of the method: as §1

[12] = system: PPARg:RXRa IVT, anti-PPARg (NR concentration 270 nM, RXRa partner concentration 90 nM)
Summary of the method: as §1

[13] = system: PPARg DBDmut:RXRa IVT, anti-PPARg (DBD mutation: PPARg1 K132A/R137A, NR concentration 270 nM, RXRa partner concentration 90 nM)
Summary of the method: as §1

[14] = system: PPARg DBDmut IVT, anti-PPARg (DBD mutation: PPARg1 K132A/R137A, NR concentration 270 nM)
Summary of the method: as §1

[15] = system: PPARg homodimer (NR concentration 180 nM)
Summary of the method: as §1

[16] = system: PXR:RXRa (NR concentration 270 nM, RXRa partner concentration 90 nM)
Summary of the method: as §1

[17] = system: PXR homodimer (NR concentration 270 nM)
Summary of the method: as §1

[18] = system: RARa:RXR (NR concentration 270 nM, RXRa partner concentration 90 nM)
Summary of the method: as §1

[19] = system: RARa homodimer (NR concentration 270 nM)
Summary of the method: as §1

[20] = system: RARb:RXRa (NR concentration 270 nM, RXRa partner concentration 90 nM)
Summary of the method: as §1

| Sequence | PBM binding z-score [1] | PBM binding z-score [2] | PBM binding z-score [3] | PBM binding z-score [4] | PBM binding z-score [5] | PBM binding z-score [6] | PBM binding z-score [7] | PBM binding z-score [8] | PBM binding z-score [9] | PBM binding z-score [10] | PBM binding z-score [11] | PBM binding z-score [12] | PBM binding z-score [13] | PBM binding z-score [14] | PBM binding z-score [15] | PBM binding z-score [16] | PBM binding z-score [17] | PBM binding z-score [18] | PBM binding z-score [19] | PBM binding z-score [20] |
| --- | --- | --- | --- | --- | --- | --- | --- | --- | --- | --- | --- | --- | --- | --- | --- | --- | --- | --- | --- | --- |
| TCTCGGAGGACACGAAAGGTCACAGCTCGACATC | 4.58 | 5.46 | 4.91 | 4.7 | 0.595 | 4.62 | 2.83 | 4.15 | 3.13 | 3.77 | 2.07 | 2.97 | 0.919 | 0.445 | 3.93 | 5.57 | 1.09 | 6 | 2.7 | 4.78 |
| ATCGAAAGGTAGACGAGGTGAGTATACACCGTTT | 0.276 | -0.145 | -0.253 | -0.306 | -0.37 | 0.231 | 0.859 | 0.249 | 0.55 | 0.0652 | 0.012 | 0.628 | 0.703 | 0.518 | 0.162 | -0.0156 | -0.144 | 0.31 | 0.224 | 0.438 |
| CAGCCTAGGTCAGTGCCAGTATAGGAGGAACGTT | 0.914 | 0.456 | -0.00279 | 0.349 | -0.648 | 1.17 | 0.469 | 0.475 | -0.196 | 0.0661 | 1.7 | 1.05 | -1.18 | -1.02 | 0.587 | -0.0213 | -0.197 | 0.516 | -0.0242 | 3.17 |
| TCGAGTAGGTTAGTAGGGGCATTCAGCCAACATA | 0.292 | -0.0612 | -0.0759 | 0.774 | -0.216 | 1.29 | 1.01 | 1.82 | 0.971 | 1.35 | 2.98 | 3.4 | 0.408 | 0.00263 | 0.668 | 0.244 | 0.000181 | 0.287 | 0.25 | 0.637 |
| CGTCCAAGCTCATAGGAGGTCAGTGAAGACAGAT | 0.888 | 1.51 | 1.08 | 1.33 | -0.0875 | 1.92 | 0.491 | 0.292 | -0.158 | 0.173 | 0.199 | 0.722 | -0.21 | -0.262 | 1.08 | 1.59 | 0.494 | 1.79 | 0.761 | 2.03 |
| CCTAGTTGGGCAAGGTCACACACGCTATAGGTAC | 3.55 | 3.21 | 1.32 | 3.28 | 0.0205 | 3.88 | 2.45 | 2.92 | 1.03 | 2.25 | 0.83 | 2.2 | 0.202 | 0.558 | 2.56 | 3.9 | 1.13 | 4.04 | 1.63 | 3.91 |
| CCTTACGGGACACGAGGTTATAGCACGACGAGCG | 0.657 | 0.725 | 0.391 | 0.535 | -0.204 | 1.27 | 1.38 | 0.573 | 0.0152 | 0.477 | 0.526 | 0.867 | 0.559 | 0.413 | 0.721 | 0.701 | 0.477 | 0.935 | 0.721 | 1.11 |
| CCAGACAGGTGAGAAGATAACTCAGCCTCGATTA | 0.0426 | 0.15 | -0.0638 | -0.14 | -0.471 | -0.179 | 0.576 | -0.087 | -0.116 | 0.155 | 0.896 | 0.216 | -0.0942 | -0.455 | 0.364 | 0.081 | 0.476 | 0.117 | 0.792 | 0.241 |
| TCTATTAGTTGATTAGGTCAACCGAAACAGCGGA | 1.7 | 2 | 1.49 | 2.02 | 1.35 | 2.94 | 1.16 | 3.19 | 3.91 | 3.59 | 2.89 | 3.1 | 1.43 | 1.8 | 2.28 | 2.03 | 0.923 | 2.56 | 1.9 | 2.73 |
| TCGAGTAGGTAAGTCGGGGCATTCAGCCAACATA | -0.0236 | -0.0704 | -0.439 | -0.175 | -0.922 | 0.0443 | -0.3 | 0.0863 | 0.929 | 0.572 | 1.34 | 0.805 | -1.3 | -0.763 | -0.452 | -0.238 | -0.436 | -0.22 | -0.413 | -0.182 |
| CCTACTCGGCCACGAAAGGTCATTGATTCAGTGA | 3.82 | 5.15 | 5.64 | 4.28 | 0.938 | 4.36 | 1.93 | 3.43 | 1.33 | 2.24 | 2.57 | 2.28 | -0.0183 | -0.203 | 3.66 | 5.12 | 1.83 | 5.43 | 1.61 | 4.03 |
| TATACAGTGTCAAAGGCCAGAGTACGAATGTCGA | 0.666 | 0.861 | 0.197 | 0.608 | 0.893 | 2.18 | 3.95 | 4.17 | 2.41 | 3.86 | 0.051 | 2.04 | 0.51 | 1.14 | 0.46 | 0.552 | 0.236 | 1.33 | 0.548 | 1.88 |
| TAATATAGGTAAAGGTGAAAGTCGAACGATATGA | 1.14 | 1.33 | 0.478 | 1.55 | 0.351 | 4.23 | 6.52 | 6.14 | 4.8 | 6.35 | 6.04 | 6.44 | 2.33 | 2.3 | 2.1 | 1.02 | 0.701 | 1.8 | 1.92 | 2.03 |
| CCTAGTTGGTCTGGAGGTCACACACCGGATATGA | 3.79 | 4.06 | 3.63 | 3.51 | 0.759 | 4.17 | 2.1 | 3.14 | 0.849 | 2.61 | 0.138 | 2.42 | -0.0171 | 0.512 | 3.95 | 4.72 | 1.81 | 5.16 | 2.41 | 3.59 |
